The source of these data is PubChem BioAssay (NCATS).

Values without a mark were called inactive. Inconclusive results are not listed. The source made the active and inactive calls. The call rests on the fitted dose curve; in most records, active means well fitted curve in the direction sought with a large enough effect; inconclusive means small, poorly fitted or top-dose-only effect, or another doubt; inactive means no such curve, though single readings can be large; an effect the other way counts as inactive or inconclusive.

In test [1] the test system is Nanoluciferase (engineered Oplophorus gracilirostris luciferase). Description: Primary Nanoluciferase (NLuc) qHTS assay for identification of artifact compounds. (AID 1845222).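 Further: NLuc secreted into diluted conditioned medium of S16 cells; 0% = DMSO and -100% = no enzyme.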 The method, boiled down:
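qHTS format, against NLuc in S16 cell-conditioned medium. Nano-Glo substrate 1:100 was added after 15 min at room temperature. Luminescence was taken after a further 5 min.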
Background: Quantitative high-throughput screening tests each substance at several concentrations.

Test [2] in a line: Primary redox qHTS assay for identification of artifact compounds. (AID 1845223).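 Further: 0% = DMSO and 100% = reference compound.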 The gist of the method:
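Amplex Red (25 uM) and HRP (250 mU/mL) in HBSS, with compounds for 15 min, then 250 uM DTT for 30 min, room temperature, dark. Fluorescence 525/598 nm read; normalized to DMSO and 10 uM DA3003; Hill fit.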

A short description of test [3]: Quantitative High-Throughput drug screen in 47 multiple myeloma cell lines against the NCATS MIPE library collection: EJM_DSMZ cell viability assay (AID 1918926; further: nearly all actives have a fitted effect of over 30% in size; further: potency means the concentration at half of the fitted maximal effect). The method, boiled down:
(§1)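 Primary qHTS used for cherry-picking: cells at 500/well, library compounds for 48 h (37C, 5% CO2), luminescent ATP assay.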

Test [4] is described as follows: Quantitative High-Throughput drug screen in 47 multiple myeloma cell lines against the NCATS MIPE library collection: AMO1_DSMZ cell viability assay (AID 1918927; further: potency means the concentration at half of the fitted maximal effect; nearly all actives have a fitted effect of over 30% in size). The method, boiled down: as §1
Test [5] can be described thus: Quantitative High-Throughput drug screen in 47 multiple myeloma cell lines against the NCATS MIPE library collection: Karpas620_DSMZ cell viability assay (AID 1918959). Further: nearly all actives have a fitted effect of over 30% in size. Further: potency means the concentration at half of the fitted maximal effect.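 On viability (% of DMSO): 100% = DMSO-only wells and 0% = cell-free media-only wells.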 The method, boiled down: (§2)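 Inhibition of cell viability is measured here. Each line was plated at 500 cells per well, treated with MIPE 4.0 drugs, kept 48 hours at 37C, then assayed for ATP content by CellTiter-Glo luminescence.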

Test [6] can be described thus: Quantitative High-Throughput drug screen in 47 multiple myeloma cell lines against the NCATS MIPE library collection: JIM1_ECACC cell viability assay (AID 1918964). The gist of the method: as §1
Test [7] can be described thus: Quantitative High-Throughput drug screen in 47 multiple myeloma cell lines against the NCATS MIPE library collection: INA6_PLB cell viability assay (AID 1918965; further: nearly all actives have a fitted effect of over 55% in size; further: potency means the concentration at half of the fitted maximal effect). The gist of the method: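 qHTS of the MIPE 4.0 collection: 500 myeloma cells/well, 48 h drug exposure at 37C in 5% CO2, then CellTiter-Glo for 5 min at room temperature before luminescence reading.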
Test [8] in a line: Quantitative High-Throughput drug screen in 47 multiple myeloma cell lines against the NCATS MIPE library collection: JJN3_DSMZ cell viability assay (AID 1918966; further: nearly all actives have a fitted effect of over 50% in size; further: potency means the concentration at half of the fitted maximal effect). The gist of the method:
as §1

A short description of test [9]: Quantitative High-Throughput drug screen in 47 multiple myeloma cell lines against the NCATS MIPE library collection: H1112_PLB cell viability assay (AID 1918967; further: nearly all actives have a fitted effect of over 30% in size; further: potency means the concentration at half of the fitted maximal effect). The gist of the method:
as §1

The nature of test [10]: Quantitative High-Throughput drug screen in 47 multiple myeloma cell lines against the NCATS MIPE library collection: Karpas25_ECACC cell viability assay (AID 1918968; further: nearly all actives have a fitted effect of over 35% in size; further: potency means the concentration at half of the fitted maximal effect). The gist of the method: as §1
The nature of test [11]: Quantitative High-Throughput drug screen in 47 multiple myeloma cell lines against the NCATS MIPE library collection: FR4_PLB cell viability assay (AID 1918924; further: nearly all actives have a fitted effect of over 35% in size; further: potency means the concentration at half of the fitted maximal effect). The method, boiled down:
as §2

The nature of test [12]: Quantitative High-Throughput drug screen in 47 multiple myeloma cell lines against the NCATS MIPE library collection: Delta47_JCRB cell viability assay (AID 1918925; further: nearly all actives have a fitted effect of over 45% in size; further: potency means the concentration at half of the fitted maximal effect;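 on viability (% of DMSO): 0% = media-only wells and 100% = DMSO-only wells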). The method, boiled down: as §1
The nature of test [13]: Quantitative High-Throughput drug screen in 47 multiple myeloma cell lines against the NCATS MIPE library collection: ARP1_JJKsccF8 cell viability assay (AID 1918928; further: potency means the concentration at half of the fitted maximal effect; nearly all actives have a fitted effect of over 40% in size). The method, boiled down: (§3)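 Here, 48 h treatment with MIPE 4.0 agents at 37 °C preceded an ATP luminescence read. Plating density was 500 cells per well.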
A short description of test [14]: Quantitative High-Throughput drug screen in 47 multiple myeloma cell lines against the NCATS MIPE library collection: ARD_JJKsccE7 cell viability assay (AID 1918929; further: potency means the concentration at half of the fitted maximal effect;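 on viability: 100% = DMSO-only wells and 0% = media-only wells without cells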). The gist of the method:
as §1

Test [15] is described as follows: Quantitative High-Throughput drug screen in 47 multiple myeloma cell lines against the NCATS MIPE library collection: KMM1_JCRB cell viability assay (AID 1918960). Further: nearly all actives have a fitted effect of over 30% in size. Further: potency means the concentration at half of the fitted maximal effect.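 On viability (% of DMSO): 100% = DMSO-treated cells and 0% = medium-only wells.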 The gist of the method: as §3
A short description of test [16]: Quantitative High-Throughput drug screen in 47 multiple myeloma cell lines against the NCATS MIPE library collection: KHM11_PLB cell viability assay (AID 1918962). Further: nearly all actives have a fitted effect of over 35% in size. Further: potency means the concentration at half of the fitted maximal effect. The gist of the method:
as §2

A short description of test [17]: Quantitative High-Throughput drug screen in 47 multiple myeloma cell lines against the NCATS MIPE library collection: KMS12BM_JCRB cell viability assay (AID 1918971). Further: potency means the concentration at half of the fitted maximal effect; nearly all actives have a fitted effect of over 35% in size. The gist of the method:
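Viability readout: CellTiter-Glo luminescence following 5 min room-temperature incubation with reagent. Prior exposure: 48 h, 37C, humidified 5% CO2, 500 cells per well.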

Test [18] is described as follows: Quantitative High-Throughput drug screen in 47 multiple myeloma cell lines against the NCATS MIPE library collection: JIM3_ECACC cell viability assay (AID 1918963; further: nearly all actives have a fitted effect of over 35% in size; further: potency means the concentration at half of the fitted maximal effect). The gist of the method:
as §2

A short description of test [19]: Quantitative High-Throughput drug screen in 47 multiple myeloma cell lines against the NCATS MIPE library collection: KMS27_JCRB cell viability assay (AID 1918970). The following applies: KMS27 myeloma cells, CellTiter-Glo ATP viability, 48 h; viability (% of DMSO): at 45.8 µM (top of the series). The gist of the method:
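Each line is seeded at 500 cells per well and treated with library compounds for 48 hours under 37 °C, 5% CO2. CellTiter-Glo is then added for 5 min at room temperature before median relative luminescence is recorded.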

As to `COc1ccc(Cn2ccc3ccc(C(=O)NO)cc32)cc1`, the Potency entry in test [1], in test [5], in [6] and in [9] was “inactive” in each case. In test [2], the outcome was inactive. Besides, the Potency was 20.9 µM (active) in test [3]; 16.6 µM (active) in [4]; 13.2 µM (active) in test [7]; 11.8 µM (active) in [8]; 16.6 µM (active) in test [10].
In the case of `CN1CCC(COc2cnc(-c3cccc(Cn4nc(-c5cccc(C#N)c5)ccc4=O)c3)nc2)CC1`, the Potency entry in test [1], in [14], in [5], in [15] and in [6] was “inactive” throughout. Besides, in test [2], the result was inactive. Besides, the Potency was 26.4 µM (active) in test [11]; 0.209 µM (active) in [12]; 20.9 µM (active) in [13]; 8.33 µM (active) in [16]; 0.418 µM (active) in test [7]; 0.0332 µM (active) in test [8]. Also, the Potency was 0.118 µM (active) in [9], 0.0743 µM (active) in test [10] and 13.2 µM (active) in [17].
Consider `COc1ccc(CCC(=O)Nc2nc3ccc(Cl)cc3s2)cc1OC`, for which the Potency result in [1], in [11], in test [14], in [5], in test [15] and in test [16] was “inactive” throughout. The Potency result in test [8] and in test [19] was “inactive” throughout. Also, in [2], the compound was classed as inactive. Also, the Potency in test [18] was 14.8 µM (active).
Turning to `CC(C)(O)CC(=O)NCCn1ccc2ncnc(Nc3ccc(Oc4cccc(C(F)(F)F)c4)c(Cl)c3)c21`, the Potency entry in test [1] is “inactive”. In test [2], the compound was classed as inactive. The Potency is 26.4 µM (active) in [11]; 18.7 µM (active) in [12]; 1.87 µM (active) in test [3]; 16.6 µM (active) in [4]; 5.9 µM (active) in test [5]; 5.26 µM (active) in [15]. In addition, the Potency in test [7] was 29.6 µM (active); in test [17], 23.5 µM (active).
Consider `Fc1ccc(CNc2ncnc3ccc(F)cc23)cc1`, for which the Potency entry in test [1] is “inactive”. Besides, the call in test [2] was inactive. For the same compound, the Potency in test [12] is 7.43 µM (active); in test [3], 6.62 µM (active); in [4], 7.43 µM (active); in [13], 6.62 µM (active); in [14], 4.69 µM (active); in [5], 5.9 µM (active). The Potency in [16] was 8.33 µM (active); in [18], 11.8 µM (active); in test [7], 8.33 µM (active); in test [9], 13.2 µM (active); in [10], 3.72 µM (active); in test [17] it was 3.72 µM (active).
Take `Cc1cc2c(cc1C1(c3ccc(C(=O)O)cn3)CC1)C(C)(C)CCC2(C)C`: the Potency result in test [1], in test [11], in [3], in test [5] and in [15] was “inactive” each time. In addition, the call in test [2] was inactive. Moreover, the Potency in test [4] is 5.26 µM (active); in test [13] it was 26.4 µM (active); in [18], 0.332 µM (active); in test [8], 1.05 µM (active); in test [17], 3.32 µM (active).
`CN[C@@H](C)[C@H]1[C@H](O)C[C@@]2(C)[C@@H]3CC[C@H]4C(C)(C)[C@@H](NC)CC[C@@]45C[C@@]35CC[C@]12C`: the activity, negative = inhibition in [1] is 3.6% [at 11.6 µM]. Further, the redox activity (% of DA3003) in [2] is -0.744% [at 11.5 µM]. In addition, the Potency entry in test [12], in test [14], in test [5], in [15], in test [18] and in test [6] was “inactive” in each case. Also, the Potency result in test [7], in test [8], in test [9], in test [10] and in test [19] was “inactive” in each case. For the same compound, in test [13], the Potency is 23.5 µM (active).
